Measured values: PubChem BioAssay AID1456 (Vanderbilt High Throughput Screening Facility, 2008)
Screen size: about 190,000 compounds; about 4,100 (2.2%) were called active.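 Rule for the calls: active = thallium flux slope and its plate-corrected score both differing from the plate sample mean at a set confidence after two filtering rounds, in either direction; inactive = the rest.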 Shown is part of a subset that was picked to be rich in actives.

biological target: Solute carrier family 12 member 5 (Homo sapiens) (UniProt Q9H2X9); test: KCC2 cotransporter modulators, thallium flux, primary screen, cell-based, HEK293 KCC2, FluoZin-2 fluorescence, MLSMR (AID 1456); conditions: KCC2 cells, thallium flux FluoZin-2 fluorescence; at 10 µM;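 note: slope of fluorescence scaled to starting intensity during 10 to 20 s after thallium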
Sequence (Q9H2X9 whole entry, looked up): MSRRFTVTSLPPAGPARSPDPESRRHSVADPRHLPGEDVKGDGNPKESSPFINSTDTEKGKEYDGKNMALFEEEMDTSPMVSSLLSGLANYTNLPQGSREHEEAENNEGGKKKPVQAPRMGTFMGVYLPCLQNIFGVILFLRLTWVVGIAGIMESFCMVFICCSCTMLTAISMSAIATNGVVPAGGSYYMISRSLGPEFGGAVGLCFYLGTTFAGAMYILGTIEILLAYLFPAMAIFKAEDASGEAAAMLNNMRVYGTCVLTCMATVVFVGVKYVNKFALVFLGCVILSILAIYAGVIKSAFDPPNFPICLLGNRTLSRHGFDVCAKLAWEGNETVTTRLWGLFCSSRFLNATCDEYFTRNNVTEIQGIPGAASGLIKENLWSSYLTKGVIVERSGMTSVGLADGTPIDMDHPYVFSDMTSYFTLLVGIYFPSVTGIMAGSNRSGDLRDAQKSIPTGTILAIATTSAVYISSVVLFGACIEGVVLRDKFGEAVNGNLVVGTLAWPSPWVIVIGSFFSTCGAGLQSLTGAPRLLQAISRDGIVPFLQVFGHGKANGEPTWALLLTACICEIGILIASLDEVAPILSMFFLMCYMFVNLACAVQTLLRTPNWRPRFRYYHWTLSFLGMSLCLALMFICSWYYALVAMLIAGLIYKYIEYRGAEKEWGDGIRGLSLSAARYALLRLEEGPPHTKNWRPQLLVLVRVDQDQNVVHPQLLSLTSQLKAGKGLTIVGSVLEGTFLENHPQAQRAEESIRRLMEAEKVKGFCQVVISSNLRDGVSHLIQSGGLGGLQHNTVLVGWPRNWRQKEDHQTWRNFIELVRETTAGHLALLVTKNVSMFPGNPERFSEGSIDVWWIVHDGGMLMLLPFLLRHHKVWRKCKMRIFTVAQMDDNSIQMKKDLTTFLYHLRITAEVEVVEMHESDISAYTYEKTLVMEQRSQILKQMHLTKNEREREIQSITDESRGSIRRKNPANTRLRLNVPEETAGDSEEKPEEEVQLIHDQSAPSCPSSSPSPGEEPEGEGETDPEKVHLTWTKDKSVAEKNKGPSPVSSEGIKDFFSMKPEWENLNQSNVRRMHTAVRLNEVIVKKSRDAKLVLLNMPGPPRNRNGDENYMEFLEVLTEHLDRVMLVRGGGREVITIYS

B-score of Tl+ flux slope (higher = more flux/activation; lower = inhibition), inactive:
S=C(Nc1cccc(Cl)c1)Nc1ccc2cn[nH]c2c1 -0.0612
Cc1cc(C)c(C)c(S(=O)(=O)N[C@@H](C)C(=O)OC(C)C(=O)NC(N)=O)c1C (stereo not given in full) -0.78
C=CCC1(C#N)C(=S)NC(C)=C(C(=O)OCC)C1c1ccccc1 (stereo not given) -0.00243
S=c1nc(C23CC4CC(CC(C4)C2)C3)nc2sccn12 2.46
O=C(CCc1ccccc1)Nc1ncc([N+](=O)[O-])s1 -3
Nc1nnn(CC(=O)N/N=C/c2ccc(O)cc2)n1 0.292
Cn1nnc(NC(=S)NC(=O)c2ccccc2)n1 0.462
CC(C)Cc1ccc(C(C)C(=N)N)cc1 (stereo not given) 0.737
O=C(c1cc(COc2c(F)cccc2F)on1)N1CCSCC1 -0.926
COC(=O)[C@H](CC(C)C)NC(=O)N1CCCCC1C (stereo not given in full) -0.124
Cc1ccc(OC(=O)c2cc3ccccc3o2)cc1 0.278
O=C(CCn1c(=S)[nH]c2ccccc2c1=O)NCCCN1CCCC1=O -0.0162
COc1cc(/C=C2/C(=O)NN(c3ccc(F)cc3)C2=O)cc([N+](=O)[O-])c1O -2.31
Cn1c(CCC(=O)Nc2ccccc2F)nnc1SCC(=O)Nc1ccccc1Cl -0.846
CCOC(=O)c1nnn2c1nc(N1CCN(c3ccccc3)CC1)c1ccccc12 -2.78
O=C(/C=C/c1cccc([N+](=O)[O-])c1)NCCSCc1ccco1 0.313
COc1ccccc1NC(=S)NC(=O)C(C)C 1.52
O=C(NCC(c1cccs1)N1CCOCC1)c1cc(-c2ccccn2)nc2ccccc12 (stereo not given) -0.17
Cc1onc(-c2ccccc2)c1C(=O)N=C(N)c1ccc(Cl)cc1 1.42
CCCC(=O)Nc1nnc(-c2ccccc2)o1 1.22
COc1ccc(Cl)cc1C(=O)NNC(=S)NC1CCCC1 0.52
COc1ccc(OCC(=O)NNC(=O)c2ccc(-c3ccccc3)cc2)cc1 -0.294
O=C(Nc1cccnc1)c1cc([N+](=O)[O-])ccc1Cl -0.0312
Fc1ccc(COc2ccc(-c3nnco3)cc2)cc1 -1.14
COc1ccc(NC(=O)C2=NNC(=O)CC2)cc1S(=O)(=O)N1CCCCC1 1.01
S=C(Nc1ccc(Br)cc1Cl)NC1CCN(Cc2ccccc2)CC1 -1.46
CCO[C@H]1OC(C(=O)N2CCN(Cc3ccccc3)CC2)=C[C@@H](c2cn(C(C)=O)c3ccccc23)[C@@H]1CCCO -0.421
CCOC(=O)c1c(NC(=S)Nc2ccccc2C)sc2c1CCC2 -0.787
Cc1ccc(N2C(=O)C(CC(=O)Nc3cccc(F)c3)N(CCc3ccncc3)C2=O)cc1 (stereo not given) 1.48
CC(C)CN(CC(C)C)CC(O)CN(c1ccccc1)S(=O)(=O)c1ccccc1[N+](=O)[O-] (stereo not given) -2.39
Cc1nnc(SCC(=O)N2CCc3ccccc32)n1-c1ccccc1 0.58
O=C(NCc1ccco1)C1CCCN1S(=O)(=O)c1ccccc1C(F)(F)F (stereo not given) 0.797
O=C(CCCN1C(=O)/C(=C/c2ccccc2)SC1=S)Nc1ccc(O)cc1 -0.0883
CN=C1C=C/C(=N/N=c2\ccn(O)cc2C)C=C1C 0.0998
O=C(Nc1ccc([N+](=O)[O-])cc1)C1CC12CCC2 (stereo not given) -0.552
N#CCSc1nc2c(c(=O)n1Cc1ccccc1)C1(CCCC1)Cc1ccccc1-2 1.45
Cc1cccc(-n2cnc(C(=O)NNC(=S)Nc3ccccc3)c2)n1 -1.44
COc1cc(NC(=O)c2cccnc2SC)cc(OC)c1 0.553
Cc1ccc2cc(/C=N/NC(=O)[C@@H]3CCCN3)c(Cl)nc2c1 0.721
c1ccc(-c2nnc(SCc3nc4ccccc4[nH]3)o2)cc1 -1.33
Cc1ccc(CN2CCN(Cc3ccc4ncccc4c3)CC2CCO)cc1 (stereo not given) -0.182
O=C(COC(=O)c1ccccc1C(=O)c1ccccc1)c1ccco1 -0.42
CN(c1ccccc1)S(=O)(=O)c1ccc(Cl)c(C(=O)OCC(=O)NCc2ccco2)c1 -3.28
CCn1c(CSCc2c(Cl)cccc2Cl)n[nH]c1=S -0.136
O=C(Nc1cn(-c2ccccc2)nc1-c1ccccc1)c1ccccc1 -1.74
O=C1C2C3C=CC(C3)C2C(=O)N1c1ccc(S(=O)(=O)Nc2nccs2)cc1 (stereo not given) 0.592
O=C(Nc1ccc2ccccc2c1)/C(=C/c1cccc(Br)c1)NC(=O)c1ccco1 -1.51
Cc1ccc(S(=O)(=O)N(CC(=O)N2CCc3ccccc3C2)c2cccc(Cl)c2)cc1 -1.52
N#Cc1nc(-c2ccc(OCc3ccccc3)cc2)oc1NCCCN1CCOCC1 0.37
Nc1scc[n+]1Cc1cccc2cccnc12 -0.326
CCC(C)(C)NC(=O)C(c1ccc(O)cc1)N(C(=O)Cn1nnc2ccccc21)c1ccc(NC(C)=O)cc1 (stereo not given) 1.51
Cc1ccc(-c2nnn(CC(=O)N(Cc3ccco3)C(C(=O)NC(C)(C)C)c3ccncc3)n2)o1 (stereo not given) -1.04
Cc1ccc2c(C)c(C(=O)N3CCC(N4CCC(C(=O)NC5CC5)CC4)CC3)oc2c1 -1.04
Cc1ccc(-n2c(O)c(C=Nc3ccc(S(=O)(=O)Nc4ncccn4)cc3)c3ccccc3c2=O)cc1C -0.0402
CCC(=O)N1c2ccccc2NC2=C(C(=O)CCC2)C1c1ccco1 (stereo not given) 1.12
O=C(Nc1ccccc1)C1CC(=O)n2c(nc3ccccc32)N1 (stereo not given) 0.778
CCCCCCCC(=O)OC(CN1CCCCCC1)CN1CCCC1=O (stereo not given) -0.767
COCCNc1nc(-c2ccccc2)nc2c1oc1ccccc12 0.0873
N#CCCCn1c(O)c(N=NC(=O)C(O)c2ccccc2)c2ccccc21 (stereo not given) -0.218
COc1ccccc1P(=O)(c1ccccc1)c1ccccc1NC(C)=O (stereo not given) 0.0591
Cn1c(=O)c2c(ncn2CCc2ccccc2)n(C)c1=O -0.25
COc1ccc(Cl)cc1NC(=O)CN(C)C(=O)CNC(=O)C12CC3CC(CC(C3)C1)C2 0.0604
C/C(=N\NC(=O)C(N)=O)c1ccc2c(c1)OCCO2 0.474
CCN1CCN(c2nc(Nc3cccc(F)c3)nc(N)c2[N+](=O)[O-])CC1 -0.953
C=CCN(C(=O)Nc1ccc2c(c1)nc(C)n2C)c1ccccc1 -0.205
COc1ccc(CCNS(=O)(=O)c2cccc3cccnc23)cc1OC -0.941
C=CCNC(=S)NNC(=O)c1cc(Cl)ccc1OC -0.352
Cc1cc(=O)[nH]c(SCC(N)=O)c1C#N 0.485
Cc1ccc2c(c1)c1ncn(Cc3ccc(F)cc3)c(=O)c1n2C -2.08
C/C(CC(=O)NC(C)c1ccccc1)=N\NC(N)=S (stereo not given) -0.13
COc1ccc(OC)c(-n2c(-c3ccn[nH]3)n[nH]c2=S)c1 -0.678
CC(C)CCNC(=O)C1CCC(CNc2c(N3CCC(C)CC3)c(=O)c2=O)CC1 (stereo not given) 0.284
O=C(CC(c1ccccc1)c1cc(Cl)ccc1O)NCCN1CCOCC1 (stereo not given) -0.0272
CCc1nnc(NC(=O)c2sc3nc(C)cc(COC)c3c2N)s1 0.922
Cc1noc(C)c1C(=O)OCC(=O)N1CCN(S(=O)(=O)c2ccc3ccccc3c2)CC1 -0.121

B-score of Tl+ flux slope (higher = more flux/activation; lower = inhibition), active:
CSc1sc(C(=O)NNC(=O)c2ccc(Cl)cc2)c2c1C=CCC2 12.5
O=C(O)CCN(Cc1ccccc1)S(=O)(=O)c1c(Cl)cccc1Cl -6.63
CC(Oc1ccc2ccccc2c1)C(=O)NNC(=S)NC(=O)c1ccco1 (stereo not given) 25.4
COc1ccc(C(=O)NC(=S)NNC(=O)c2c(-c3ccccc3)noc2C)cc1 11.1
O=C(Oc1c(-c2ccco2)oc2ccccc2c1=O)c1cccnc1 40.4
COc1ccccc1-n1cnc2cc(NS(=O)(=O)c3ccccc3)ccc21 -3.88
N#Cc1nc(COc2ccc(-c3ccccc3)cc2)oc1NCc1cccnc1 -4.77
C/C(=N\NC(=S)NC1CCCCC1)c1ccc(C)o1 13.6
COc1cccc(-c2nnc(NC(=O)c3ccc(S(=O)(=O)N(CC(C)C)CC(C)C)cc3)o2)c1 18.6
CC(=O)NNC(=O)c1csc(Cc2c(Cl)sc3ccc(Cl)cc23)n1 13.6
COc1ccccc1N1CCN(C(=O)CSc2ncnc3c2cnn3-c2ccc(C)c(C)c2)CC1 5.99
Cc1nnc(SC(C(=O)Nc2cc(Cl)cc(Cl)c2)c2ccccc2)[nH]c1=O (stereo not given) -4.12
C/C(=N/NC(=O)c1cc(Cl)ccc1O)C12CC3CC(CC(C3)C1)C2 4.51
C/C(=N\NC(=S)Nc1ccc(C)cc1)c1cc2ccccc2o1 90.2
O=C(NC(CC(=O)N1CCN(c2ccccc2)CC1)c1ccccc1)c1ccccc1Cl (stereo not given) -2.77
COC(=O)c1sc(NC(=S)NC(=O)c2ccc(C)cc2)nc1C 33.9
Fc1ccc(COc2cccc(-c3n[nH]c(=S)o3)c2)cc1 69.9
Cc1cccc(NC(=S)NC(=O)c2ccc(Br)o2)c1 143
CCc1ccc2nc3sc(C(=O)Nc4nnc(CC)s4)c(N)c3cc2c1 -4.25
O=c1[nH]c2ccccc2s1 10.2
